Assay [1] has as its target Cellular tumor antigen p53 (Homo sapiens) (UniProt P04637). Put plainly: Primary qHTS for small molecule compounds that upregulate eGFP-tagged delta133p53alpha (in N-terminal) cells. (AID 2060322). Also: nearly all actives have a fitted effect of over 75% in size. Also: potency is read from the fitted curve at half-maximal effect.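 As to activation: cells pre-induced with doxycycline then dosed without doxycycline; series mostly up to about 56 µM; 0% = DMSO vehicle and 100% = reference activator.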 The conditions noted are these: NCI-H358 eGFP-delta133p53alpha fluorescence, 24 h; activation: active compounds read high. The procedure, abridged: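 NCI-H358 cells pre-induced 24 h with 10 ng/ml doxycycline for eGFP-delta133p53alpha, plated dox-free and exposed 24 h at 37C to titrated compounds. Fixed, Hoechst-stained; gated GFP peak intensity by laser scanning cytometry, normalized to DMSO (0%) and 57.5 uM 5-azacytidine (100%).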
In general terms: Quantitative high-throughput screening tests each substance at several concentrations.

Assay [2] is described as follows: BET inhibitor-based combinations targeting novel dependencies in MECOM-rearranged (r) AML: SET-2 cell line (AID 2202231). Also: nearly all actives have a fitted effect of over 35% in size. Also: potency is read from the fitted curve at half-maximal effect.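 As to viability: plate controls were DMSO treated cells for no effect and wells without cells for full effect.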 The conditions noted are these: SET-2 AML cells viability, CellTiter-Glo luminescence, 48 h; viability: active compounds read low, concentration not given here. A digest of the protocol:
(§1)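 A 48 hr incubation preceded viability reading by CellTiter-Glo, with 15 min room-temperature development. Dose series had 11 points; normalization used DMSO and empty wells; AUC was computed and mean-centered per line as Z-AUC.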
Background: In ATP-based viability assays light output follows the ATP content of the culture.

Assay [3] is described as follows: BET inhibitor-based combinations targeting novel dependencies in MECOM-rearranged (r) AML: OCI-AML3 cell line (AID 2202232). Also: nearly all actives have a fitted effect of over 35% in size. Also: potency is read from the fitted curve at half-maximal effect. The conditions noted are these: Potency: OCI-AML3 viability. The procedure, abridged:
as §1

A short description of assay [4]: BET inhibitor-based combinations targeting novel dependencies in MECOM-rearranged (r) AML: MV-4-11 cell line (AID 2202233). Also: nearly all actives have a fitted effect of over 45% in size. Also: potency is read from the fitted curve at half-maximal effect. A digest of the protocol: (§2)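 Each compound is tested in an 11-point concentration series against 500 seeded cells/well for 48 hr. The luminescent viability signal is normalized to DMSO and blank wells, then reduced to AUC and a cell-line-centred Z-AUC.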

Assay [5] is described as follows: BET inhibitor-based combinations targeting novel dependencies in MECOM-rearranged (r) AML: UCSD-AML1 cell line (AID 2202235). Also: nearly all actives have a fitted effect of over 40% in size. Also: potency is read from the fitted curve at half-maximal effect. A digest of the protocol: as §2
The nature of assay [6]: BET inhibitor-based combinations targeting novel dependencies in MECOM-rearranged (r) AML: AML-194 cell line (AID 2202237; also: nearly all actives have a fitted effect of over 40% in size; also: potency is read from the fitted curve at half-maximal effect). The procedure, abridged: as §1
Assay [7] in a line: BET inhibitor-based combinations targeting novel dependencies in MECOM-rearranged (r) AML: AML-191 cell line (AID 2202236; also: nearly all actives have a fitted effect of over 35% in size; also: potency is read from the fitted curve at half-maximal effect). A digest of the protocol: as §1
A short description of assay [8]: BET inhibitor-based combinations targeting novel dependencies in MECOM-rearranged (r) AML: HNT-34 cell line (AID 2202234).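 Also: plate controls were vehicle wells for no effect and cell-free wells for full effect; nearly all actives have a fitted effect of over 35% in size.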 The procedure, abridged:
as §2

Several values for one entry are separate records, joined by “and”; a condition that tells them apart may be missing. Equal values may be shown once. Results filed as inconclusive are left out. Values without a mark were called inactive. Activity calls are given as the source filed them. Calls follow the shape of the dose curve; as a rule, active = well fitted curve in the direction sought with a large enough effect; inconclusive = small, poorly fitted or top-dose-only effect, or another doubt; inactive = no such curve, though single readings can be large; an effect the other way counts as inactive or inconclusive.

Chain of Cellular tumor antigen p53 (Homo sapiens) (P04637 whole entry, looked up): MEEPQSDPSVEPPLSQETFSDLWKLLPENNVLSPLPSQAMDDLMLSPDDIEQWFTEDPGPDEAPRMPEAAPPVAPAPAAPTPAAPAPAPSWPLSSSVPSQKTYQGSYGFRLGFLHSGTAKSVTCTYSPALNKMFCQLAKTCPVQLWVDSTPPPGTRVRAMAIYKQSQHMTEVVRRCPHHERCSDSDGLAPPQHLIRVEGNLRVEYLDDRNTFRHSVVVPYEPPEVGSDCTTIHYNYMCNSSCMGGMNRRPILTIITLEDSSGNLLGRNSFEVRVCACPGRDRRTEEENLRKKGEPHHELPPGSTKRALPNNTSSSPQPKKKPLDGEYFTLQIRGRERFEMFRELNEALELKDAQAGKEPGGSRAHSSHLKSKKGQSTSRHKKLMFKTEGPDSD

Take `C=CC(=O)Nc1cc2c(Nc3ccc(F)c(Cl)c3)ncnc2cc1OCCCN1CCOCC1`: the Potency in assay [1] is 4.9 µM (active); in assay [2], 14.8 µM (active); in assay [3], 4.68 µM (active); in assay [4], 1.32 µM (active); in assay [5], 4.68 µM (active); in assay [6], 11.8 µM (active).
In the case of `CN(C)CC/C=C1/c2ccccc2COc2ccc(CC(=O)O)cc21`, in assay [1], the activation was -13%. In assay [2], the viability (in general, a read-out of living cells in per cent, often relative to untreated cells) was 121%. In addition, the Potency entry in assay [3], in assay [4] and in assay [6] was “inactive” each time.
Take `c1coc(CNc2ncnc3nc[nH]c23)c1`: in assay [1], the activation was -14.3%. In assay [2], the viability is 107%. Further, the Potency entry in assay [3], in assay [4], in assay [5] and in assay [6] was “inactive” in each case.
As for `O=c1cc(N2CCOCC2)oc2c(-c3cccc4c3sc3ccccc34)cccc12`, the activation in assay [1] was 27.5%. The Potency is 9.34 µM (active) in assay [2], 8.33 µM (active) in assay [3], 4.17 µM (active) in assay [4] and 5.9 µM (active) in assay [7].
Regarding `O=[N+]([O-])c1cncn1CCN1CCOCC1`, in assay [1], the activation was -23.4%. For the same compound, the viability in assay [2] is 112%. In addition, the Potency result in assay [3], in assay [8], in assay [5], in assay [7] and in assay [6] was “inactive” in each case.
Turning to `CCCCCCCCCCCCc1ccc(S(=O)(=O)Nc2nncs2)cc1`, the activation in assay [1] was -6.63%. Also, the viability in assay [2] was 118%. In addition, the Potency result in assay [3], in assay [4], in assay [7] and in assay [6] was “inactive” each time.
In the case of `C[Se]CCC(N)C(=O)O` (centres undefined), the activation in assay [1] was -7.89%. Further, the viability in assay [2] is 105%. Besides, the Potency result in assay [3], in assay [8], in assay [5], in assay [7] and in assay [6] was “inactive” each time.
With `N#CNC(=NCCCCCCOc1ccc(Cl)cc1)Nc1ccncc1`, in assay [1], the activation was 37.2%. In addition, the Potency is 13.2 µM (active) in assay [2], 0.0105 µM (active) in assay [3], 0.0372 µM (active) in assay [4] and 0.0186 µM (active) in assay [7].
For the compound `COc1c(N2CCNC(C)C2)c(F)cc2c(=O)c(C(=O)O)cn(C3CC3)c12` (centres undefined), the activation in assay [1] was 12.6% and 24.5%. For the same compound, in assay [2], the viability was 100%. Also, the Potency result in assay [3], in assay [8], in assay [5] and in assay [7] was “inactive” each time.
As for `COc1cc(F)c(C(C)C)cc1-c1ccc(C(F)(F)F)cc1CN1C(=O)O[C@H](c2cc(C(F)(F)F)cc(C(F)(F)F)c2)[C@@H]1C`, the activation in assay [1] is -9.08%. Further, the viability in assay [2] is 105%. Besides, the Potency entry in assay [3], in assay [8], in assay [5], in assay [7] and in assay [6] was “inactive” throughout.
On to `COc1ccc(Nc2nccc(NCCO)n2)cc1`, for which the activation in assay [1] was 25.6%. Also, in assay [2], the viability was 106%. Besides, the Potency in assay [3] is 23.5 µM (active). The Potency result in assay [8], in assay [5], in assay [7] and in assay [6] was “inactive” in each case.
Regarding `CCC(=O)O[C@]1(C(=O)SCF)[C@H](C)C[C@H]2[C@@H]3C[C@H](F)C4=CC(=O)C=C[C@]4(C)[C@@]3(F)[C@@H](O)C[C@@]21C`, the activation in assay [1] was 17.6% and 0.401%. In assay [2], the viability is 114%. The Potency entry in assay [3], in assay [8], in assay [5] and in assay [7] was “inactive” in each case.
Take `COC(=O)[C@H](c1ccccc1Cl)N1CCc2sccc2C1`: in assay [1], the activation is 12.2%. In addition, the viability in assay [2] is 110%. Besides, the Potency entry in assay [3], in assay [8], in assay [5], in assay [7] and in assay [6] was “inactive” each time.
With `CN1CCCN=C1/C=C/c1cccs1`, in assay [1], the activation was -2.82%. Also, the viability in assay [2] is 73.8%. Further, the Potency result in assay [3], in assay [4] and in assay [6] was “inactive” throughout. Moreover, the Potency in assay [5] was 2.95 µM (active).
On to `COc1cc2c(cc1OC)[C@@H]1C(=O)c3ccc4c(c3O[C@@H]1CO2)C=CC(C)(C)O4`, for which, in assay [1], the activation is -3.86%. Besides, the Potency in assay [2] is 13.2 µM (active); in assay [3], 0.525 µM (active); in assay [4], 6.61 µM (active); in assay [7], 9.34 µM (active); in assay [6], 20.9 µM (active).
Take `CC(=O)SC[C@@H](C)C(=O)N1CCC[C@H]1C(=O)N[C@@H](Cc1ccccc1)C(=O)O`: in assay [1], the activation was -26.8%. Also, in assay [2], the viability is 115%. Moreover, the Potency result in assay [3], in assay [8], in assay [5], in assay [7] and in assay [6] was “inactive” in each case.
As for `O=C(O)CCCCC(CCSCc1ccccc1)SCc1ccccc1` (centres undefined), the activation in assay [1] is 1.42%. The viability in assay [2] was 107%. Also, the Potency result in assay [3], in assay [8], in assay [5], in assay [7] and in assay [6] was “inactive” throughout.
On to `Cc1ccccc1N1C(=O)c2cc(S(N)(=O)=O)c(Cl)cc2NC1C` (centres undefined), for which, in assay [1], the activation is -15.9% and -14.5%. In assay [2], the viability was 115%. The Potency result in assay [3], in assay [8], in assay [5], in assay [7] and in assay [6] was “inactive” each time.
As for `NC(=O)c1cccc(-c2cccc(OC(=O)NC3CCCCC3)c2)c1`, the activation in assay [1] was -16.3%. Further, the viability in assay [2] was 103%. Besides, the Potency result in assay [3], in assay [8], in assay [5], in assay [7] and in assay [6] was “inactive” in each case.
`OC[C@H]1O[C@@H](O[C@@H]2[C@@H](CO)O[C@](O)(CO)[C@H]2O)[C@H](O)[C@@H](O)[C@H]1O`: the activation in assay [1] was 10%. Moreover, in assay [2], the viability was 108%. Moreover, the Potency result in assay [3], in assay [8], in assay [5], in assay [7] and in assay [6] was “inactive” in each case.
On to `CCOC(=O)c1ccc(OC(=O)CCCCCN=C(N)N)cc1`, for which the activation in assay [1] was 31%. Besides, the viability in assay [2] is 106%. Also, the Potency result in assay [3], in assay [8], in assay [5], in assay [7] and in assay [6] was “inactive” in each case.
For the compound `O=C(Nc1cccc(Cl)c1)Nc1ncc(CCNc2ncnc3ccsc23)s1`, in assay [1], the activation is -7.26%. The Potency in assay [2] was 20.9 µM (active); in assay [3], 0.166 µM (active). Also, the Potency entry in assay [8] and in assay [5] was “inactive” each time.

Values taken from PubChem BioAssay (NCATS).
